Data taken from PubChem BioAssay.
Several values for one entry are separate records, joined by “and”; a condition that tells them apart may be missing. Equal entries are not always repeated. Activity calls are given as the source filed them. Cut-off read from the data, not from the text of the source: active = fold change permeability below about 0.7 or above about 1.3; inactive = in between.

Assay: compounds altering in vitro BBB leakiness – cell-based, FITC-avidin fluorescence, HTS, primary screen (AID 1963498); note: test concentration not given here
Conditions: brain endothelial barrier, actives lie on both sides

Row | SMILES | fold change permeability
1 | CN1C2CCC1CC(OC(c1ccccc1)c1ccccc1N)C2 (configuration not stated) | 1.1 (inactive)
2 | NC(=O)CN1CC(O)CC1=O (configuration not stated) | 0.8 (inactive)
3 | NCC1(CC(=O)O)CCCCC1 | 0.9 (inactive)
4 | O=C(N[C@H]1CN2CCC1CC2)c1ccc(Cl)cc1 | 1.3 (active)
5 | CC(N)Cc1c[nH]c2ccc(O)cc12 (configuration not stated) | 0.8 (inactive)
6 | CNCC(O)c1ccc(O)cc1 (configuration not stated) | 0.7 (active)
7 | NC(N)=NOCC[C@H](N)C(=O)O | 1 (inactive) and 0.8 (inactive)
8 | c1ccc2sc(C3(N4CCCCC4)CCCCC3)cc2c1 | 1 (inactive)
9 | COC(=O)C1=CCCN(C)C1 | 1.2 (inactive)
10 | CCOC(=O)c1ccc(-c2ccc(OC(=O)N(C)Cc3cccc(-c4ccncc4)c3)cc2)cc1 | 1.2 (inactive)
11 | CN1CC[C@@]2(C)c3cc(OC(=O)Nc4ccccc4)ccc3N(C)[C@@H]12 | 1.4 (active)
12 | N[C@@H](Cn1oc(=O)[nH]c1=O)C(=O)O | 1.1 (inactive)
13 | CC(N)C(=O)OC(C)(C)Cc1ccc(Cl)cc1 (configuration not stated) | 1.1 (inactive)
14 | C[N+](C)(C)CC#CCOC(=O)Nc1cccc(Cl)c1 | 0.9 (inactive)
15 | CCC1(c2ccc(N)cc2)CCC(=O)NC1=O (configuration not stated) | 1 (inactive)
16 | C[N+](C)(C)CCOC(=O)CBr | 1 (inactive)
17 | Clc1cnc(Oc2ccc(Oc3ncc(Cl)cc3Cl)cc2)c(Cl)c1 | 1.4 (active)
